Experiment [1] deals with XIP peptide (Xip251-270) binding. Nature of the experiment: XIP fragment 251-270 binding compounds – biochemical, small-molecule microarray, fluorescence 635/667 nm, 0.1 µg/mL protein, primary screen (AID 1182). Particulars: fluorescent protein binding, 635 nm, higher = more signal, called active from +8 up or from −8 down.
A further experiment deals with XIP peptide (Xip251-270). Briefly: compounds binding XIP fragment 251-270 – biochemical, small-molecule microarray, fluorescence 635/667 nm, 0.5 µg/mL protein, primary screen (AID 1183). The note with it: fluorescence 635 nm, higher = more signal.
The nature of experiment [2]: blood-stage malaria parasite viability loss – strain 3D7, DAPI fluorescence, 100 nL, primary screen (AID 1184).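 Note: parasites grown inside human red blood cells in medium with human serum.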 The note with it: P. falciparum 3D7 growth, 3 d, higher = more signal.
For experiment [3], the target named is Homeobox protein Hox-A13 (Mus musculus) (UniProt Q62424). Briefly: disruptors of Hoxa13 oligonucleotide interaction – biochemical, fluorescence polarization, labeled oligonucleotide, primary screen (AID 1185). The note with it: Hoxa13:DNA binding, 15 min, higher = more signal, called active from +8 up or from −8 down. (In general: Fluorescence polarisation rises when a labelled molecule tumbles more slowly, as on binding a larger partner.)
Chain of Homeobox protein Hox-A13 (Mus musculus) (Q62424 whole entry, looked up): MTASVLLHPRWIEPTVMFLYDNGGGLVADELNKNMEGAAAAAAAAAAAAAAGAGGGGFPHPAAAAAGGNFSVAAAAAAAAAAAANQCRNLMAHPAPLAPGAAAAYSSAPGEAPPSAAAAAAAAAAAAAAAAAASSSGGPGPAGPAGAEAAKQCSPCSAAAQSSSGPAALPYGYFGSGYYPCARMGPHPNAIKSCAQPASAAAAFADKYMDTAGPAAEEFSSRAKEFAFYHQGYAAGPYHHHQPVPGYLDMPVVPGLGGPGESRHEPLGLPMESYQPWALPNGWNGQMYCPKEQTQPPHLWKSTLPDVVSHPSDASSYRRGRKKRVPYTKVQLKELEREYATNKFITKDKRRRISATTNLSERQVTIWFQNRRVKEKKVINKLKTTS

Each structure is given as a SMILES string. Calls of active or inactive are those of the source.

Regarding `CC(=O)OC[C@H]1O[C@H](CCON=C(C)CCN2CCCc3nc(C)c(C)cc32)C=C[C@@H]1OC(C)=O`, the values for the composite z-score (in experiment [1]; with XIP peptide (Xip251-270)) were 0.36 (inactive) and 0.651, respectively. Further, the z-score in experiment [2] was -1.47; in experiment [3], -6.43 (inactive).
For `CCc1cc2c(nc1CC)CCN(CCC(C)=NOCC[C@@H]1C=C[C@H](OC(C)=O)[C@@H](COC(C)=O)O1)C2`, in that order: -0.0297 (inactive), 0.45, -0.876 and -5.38 (inactive).
In the same order, the values of `CO[C@H]1COC(=O)CCC[C@H](C)[C@H](OC)COC(=O)CC=C[C@@H]1C` are 0.239 (inactive), 0.0648, -0.116 and -0.695 (inactive).
In the same order, the values of `CCN(CC)CC(O)CN1CCCCc2nc(C)c(C)cc21` (stereo not drawn) are -0.344 (inactive), -0.136, 0.694 and -1.17 (inactive).
For the compound `C=CC[C@@H]1C=C[C@H](Oc2ccc(C)cc2)[C@@H](COC(=O)NCc2cccc3ccccc23)O1`, the composite z-score in experiment [1] was -0.405 (inactive); in the experiment with XIP peptide (Xip251-270), 0.427. Further, the z-score was -0.517 in experiment [2] and -0.901 (inactive) in experiment [3].
`CC(CCC(=O)OC[C@H]1O[C@H](C#Cc2ccccc2)C=C[C@@H]1Oc1ccc(C)cc1)=NOC(C)CN1CCCCc2nc(C)c(C)cc21` (stereo partly drawn): the composite z-score was -0.185 (inactive) in experiment [1] and 0.0787 in the experiment on XIP peptide (Xip251-270). Moreover, the z-score in experiment [2] was -2.06; in experiment [3], -2.02 (inactive).
In the same order, the values of `C#CCCCON=C1C[C@@H](O)[C@@H](O)[C@@H]2[C@@H]3C(=O)N(C[C@@H]4CCCO4)C(=O)[C@@H]3CC[C@@H]12` are 0.141 (inactive), 0.384, 1.38 and 0.866 (inactive).
For `COc1ccc(OC[C@H]2CN3[C@@H](CC[C@@H](C)[C@@H]3c3ccc(Br)cc3)C(=O)O2)cc1`, in that order: -0.192 (inactive), 0.61, -1.32 and -0.626 (inactive).
In the same order, the values of `C[C@H]1C=CCC(=O)OC[C@H](C)C(=O)N2CCC[C@H]2C(=O)OC1` are 0.23 (inactive), 0.476, 0.878 and -0.266 (inactive).
For `CC(=O)OC[C@H]1O[C@H](CCON=C(C)C)C=C[C@@H]1OC(C)=O`, the composite z-score in experiment [1] was -0.843 (inactive); in the experiment with XIP peptide (Xip251-270), 0.0795. For the same compound, the values for the z-score in experiment [2] and in experiment [3] were 1.48 and 0.389 (inactive), respectively.
For `COC(=O)[C@@H]1CC[C@H](C)[C@@H](c2ccc(Br)cc2)N1C[C@@H](O)CN=[N+]=[N-]`, in that order: -0.193 (inactive), -0.03, -0.877 and -3.81 (inactive).
In the same order, the values of `COc1ccc(COC(=O)NN=C2C[C@@H](O)[C@@H](O)[C@@H]3[C@@H]4C(=O)N(C[C@@H]5CCCO5)C(=O)[C@@H]4CC[C@@H]23)cc1` are -0.155 (inactive), 0.744, -0.0701 and 0.903 (inactive).
Regarding `CCN1C(=O)[C@H]2[C@H]3[C@H](O)[C@H](O)CC(=NOCC(C)C)[C@H]3CC[C@H]2C1=O`, the composite z-score in experiment [1] is -0.583 (inactive); in the experiment with XIP peptide (Xip251-270) it was -0.122. In addition, the z-score was 1.82 in experiment [2] and 0.204 (inactive) in experiment [3].
For `O=C1[C@H]2[C@H]3[C@H](O)[C@H](O)CC(=NO[C@@H]4O[C@H](CO)[C@@H](O)[C@H](O)[C@H]4O)[C@H]3CC[C@H]2C(=O)N1C[C@@H]1CCCO1`, in that order: -0.48 (inactive), 0.184, 0.656 and 0.594 (inactive).
For `CCOC(=O)NN=C1C[C@@H](O)[C@@H](O)[C@@H]2[C@@H]3C(=O)N(c4ccc(F)cc4F)C(=O)[C@@H]3CC[C@H]12`, in that order: 0.192 (inactive), -0.119, -1.36 and 1.14 (inactive).
In the same order, the values of `CC=CC1=C(CO)[C@H](O)[C@H]2O[C@H]2[C@@H]1O` are 0.353 (inactive), 0.374, 0.0425 and -0.101 (inactive).
Turning to `COC(=O)[C@H](Cc1ccccc1)NC(=O)[C@@H](C)CO`, the composite z-score in experiment [1] is -0.285 (inactive); with XIP peptide (Xip251-270), -0.9. The values for the z-score in experiment [2] and in experiment [3] were -1.23 and 1.16 (inactive), respectively.

Source of the values: PubChem BioAssay.
